# Source: PubChem (National Center for Advancing Translational Sciences (NCATS))
# KCNH2 WT inh: qHTS for Inhibitors of KCHN2 3.1: Wildtype qHTS. U2OS, BacMam KCNH2, thallium flux FluxOr; active compounds read low. activity change, % at 1.84 µM. hit rate 0.37% among 340,000. AID 720551, 2013;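 active = maximum activity change below -70%; inconclusive = maximum activity change between -70% and -50%; inactive = maximum activity change above -50%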; note: % is set by controls: 0 for no effect and ±100 for the full control effect
#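 U2OS cells transduced with wild-type KCNH2 virus are loaded with FluxOr dye for 45 min, and thallium flux is measured in kinetic reads before and after stimulation buffer. Rate constants are normalized to DMSO controls.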
# KCNH2 3.1 block: qHTS for Inhibitors of KCHN2 3.1: Mutant qHTS; Potassium voltage-gated channel subfamily H member 2, brain isoform KCNH2 3.1 (human); U2OS KCNH2 3.1, thallium flux FluxOr; active compounds read low; activity change, % (tested at about 1.8 µM); hit rate 0.95% among 340,000; AID 720553, 2013;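 active = maximum activity change below -70%; inconclusive = maximum activity change from -70% to -50%; inactive = maximum activity change above -50%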;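 note: thallium influx rate constant from kinetic fluorescence after stimulation buffer; % is set by controls: 0 for no effect and ±100 for the full control effect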
#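 FluxOr-based Tl+ influx in U2OS cells transduced with KCNH2 3.1 virus; rate constants normalized to DMSO controls.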
# GLS inh: qHTS for Inhibitors of Glutaminase (GLS); Glutaminase kidney isoform, mitochondrial (Homo sapiens), O94925; GLS enzymatic activity, qHTS titration; Potency, µM (highest dose often 45.5 µM), inactives show at the highest dose activity change, negative = inhibition, hits mostly inhibitors; hit rate 0.21% among 410,000; AID 624170, 2012; note: potency is the fitted concentration of half-maximal effect; % is set by controls: 0 for no effect and ±100 for the full control effect
# Target sequence (O94925 whole entry, looked up, canonical isoform): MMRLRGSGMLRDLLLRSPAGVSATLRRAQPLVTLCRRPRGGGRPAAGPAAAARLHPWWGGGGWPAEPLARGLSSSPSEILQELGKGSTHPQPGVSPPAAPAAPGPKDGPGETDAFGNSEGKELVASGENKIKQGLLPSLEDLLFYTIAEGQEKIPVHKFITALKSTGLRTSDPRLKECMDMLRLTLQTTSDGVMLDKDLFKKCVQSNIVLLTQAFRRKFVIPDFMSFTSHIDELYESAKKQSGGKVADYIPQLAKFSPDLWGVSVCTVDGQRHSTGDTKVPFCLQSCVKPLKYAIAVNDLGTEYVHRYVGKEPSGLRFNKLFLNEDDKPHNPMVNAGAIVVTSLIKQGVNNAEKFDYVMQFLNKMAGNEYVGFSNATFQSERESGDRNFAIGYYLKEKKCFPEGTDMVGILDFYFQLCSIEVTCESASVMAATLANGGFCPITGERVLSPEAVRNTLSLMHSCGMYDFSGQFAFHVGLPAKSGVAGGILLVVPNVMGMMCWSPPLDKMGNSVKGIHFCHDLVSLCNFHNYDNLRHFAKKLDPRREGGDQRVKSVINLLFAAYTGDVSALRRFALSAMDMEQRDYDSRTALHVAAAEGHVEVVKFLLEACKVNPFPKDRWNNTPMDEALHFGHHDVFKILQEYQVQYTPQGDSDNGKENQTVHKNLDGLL
#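 Assay buffer: 45 mM KH2PO4 pH 8.2, 0.02% Tween-20. hKGA acts on L-glutamine (1 mM solution added); product glutamate is reported by an oxidase/peroxidase Amplex Red coupling, with fluorescence taken at baseline and 30 min.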
# GLP-1R inv ag: qHTS of GLP-1 Receptor Inverse Agonists (Inhibition Mode) | HEK293 GLP-1R CRE-luciferase, luminescence, 24 h; GLP-1R form is constitutively active | Potency, µM (series often up to 38.3 µM), inactives show at the top dose activity change, negative = inhibition, hits mostly inhibitors | hit rate 1.6% among 410,000 | Glucagon-like peptide 1 receptor (Homo sapiens), P43220; note: potency is the fitted concentration of half-maximal effect; % is set by controls: 0 for no effect and ±100 for the full control effect; nearly all actives have a fitted effect of over 55% in size
#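 GLP-1R inverse agonism mode: basal reporter luminescence in engineered HEK293 cells measured after one day of compound exposure at 37 deg C, with a 12 min room-temperature detection step.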
# GLP1R cytotox: qHTS of GLP-1 Receptor Inverse Agonists: Cytotox Screen. HEK293 cAMP-luciferase reporter cells, luminescence, 24 h. Potency, µM (top dose mostly 38.3 µM), for inactives: at the top dose activity change, negative = inhibition, most hits filed as inhibitors. hit rate 0.13% among 410,000;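 note: loss of luciferase light is scored as toxicity; potency is the fitted concentration of half-maximal effect; % is set by controls: 0 for no effect and ±100 for the full control effect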
#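 Step one: seed cells (200 cells/uL, DMEM with 10% Nu serum, 1% pen-strep). Step two: 12-hour incubation at 37 deg C. Step three: pin 23 nL compound, incubate 24 hr. Step four: add luciferase reagent, read luminescence 12 min later.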
# GLP-1R agonist: qHTS of GLP-1 Receptor Agonists. Potency, µM (titrated, usually from 45.6 µM), for inactives: at the top dose activation, usual class: activators. HEK293 GLP-1R CRE-luciferase, luminescence, 4-6 h; cells express a hypersensitive GLP-1R form. Glucagon-like peptide 1 receptor (Homo sapiens), P43220. hit rate 0.007% among 380,000; note: potency is the fitted concentration of half-maximal effect; % of control where 0% means no effect
# * = called active by the depositor; ? = inconclusive; · = not tested or not shown. Compounds with a hit are over-represented: about 2.8% of the library has one in this group of screens. Unless noted, calls come from the whole dose curve; as a rule, active = well fitted curve in the direction sought with a large enough effect; inconclusive = small, poorly fitted or top-dose-only effect, or another doubt; inactive = no such curve, though single readings can be large; an effect the other way counts as inactive or inconclusive.
SMILES,KCNH2 WT inh,KCNH2 3.1 block,GLS inh,GLP-1R inv ag,GLP1R cytotox,GLP-1R agonist
Cc1ccc(-c2nnc(CSc3nnc(COc4ccccc4)n3-c3ccccc3)o2)cc1,1,-4,5%,10µM*,-7%,3%
COc1ccc(NC(=O)CSc2nccn2-c2ccccc2)cc1,8,11,10%,10%,-7%,12%
COc1ccc(-c2cc(C(=O)Nc3cnn(Cc4ccccc4C)c3)no2)cc1OC,-248*,-14,0%,0%,-2%,-2%
OCC1(CCc2ccccc2)CCCN(CCCc2ccccc2)C1 (configuration not stated),?,-96*,-3%,?,-23%,10%
O=C(c1cc2c(s1)CCCC2)N1CCN(S(=O)(=O)c2ccccc2C(F)(F)F)CC1,-19,-18,-11%,10µM*,-9%,7%
CC(C)C[C@@H](CN1CCCC1CN1C(=S)NC[C@@H]1Cc1ccc(O)cc1)N1C[C@H](Cc2ccc(O)cc2)N(CC2CCCCC2)C1=S (some centres not stated),-47,-38,36%,11µM*,?,-1%
Cc1nc2cccnc2n1-c1cccc(C(=O)NCc2cccc(Cl)c2)c1,·,·,5%,10%,-10%,·
O=C(Nc1nnc(S(=O)(=O)N2CCCC2)s1)c1ccccc1Cl,18,4,-21%,?,4%,-5%
CCOc1ccc(C(=O)Nc2cccc(-c3nc4cc(Cl)cc(Cl)c4o3)c2)cc1,·,·,0%,-6%,1%,·
CC(C)(C)OC(=O)CNC(=O)c1nc[nH]c1C(=O)N1CCc2ccccc2C1,7,-71*,3%,10%,13%,-3%
COc1ccc(/C=N\NC(=O)c2ccccc2)cc1COc1ccc(F)cc1,18,-6,-9%,7.9µM*,-8%,-5%
OCCCn1c(C2CCCN2c2nc(-c3ccc(F)cc3)cs2)nc2cc(C(F)(F)F)ccc21 (configuration not stated),-21,-47,-6%,?,-10%,-1%
CCN(c1ccccc1)S(=O)(=O)c1c(C)noc1C,9,5,2%,-9%,-6%,0%
O=C(Nc1nc2ccccc2[nH]1)c1ccc(F)cc1,5,-97*,-13%,?,-30%,-23%
Cc1ccc(C(=O)OCC(=O)Nc2ccccc2C(F)(F)F)cc1S(=O)(=O)N1CCCCC1,4,-3,3%,10µM*,-4%,16%
CC(C)c1ccc(CNc2n[nH]c(-c3ccco3)n2)cc1,·,·,1%,4%,9%,·
Cc1ccc(CN2CCN(Cc3cccn3-c3ccccn3)CC2CCO)cc1 (configuration not stated),-76*,-72*,6%,-13%,1%,2%
COc1cc(C(C)=O)ccc1OCCCN1CCC(c2noc3cc(F)ccc23)CC1,·,·,20%,·,·,14%
CCC1(c2ccccc2)SCC(c2ccccc2)=NC1=O (configuration not stated),-5,-31,7%,3.2µM*,-8%,9%
CC(C)(C)c1ccc(C(=O)Nc2ccc(Cl)cc2)cc1,-7,2,0%,18%,-3%,0%
Cc1nn(-c2ccccc2)c2c1N(CC(=O)NCc1ccc(N(C)C)cc1)C(=O)CS2,·,·,5%,-5%,5%,·
O=C(CP(=O)(c1ccccc1)c1ccccc1)Nc1nc2ccc(Cl)cc2s1,-4,3,0%,11µM*,-1%,0%
